Results as given in PubChem BioAssay AID1159580 (chemical genetic matrix, 2015).
The campaign covered roughly 5,500 compounds. About 2,000 (36%) were called active. Inconclusive results (about 18%) are left out. Cut-off read from the data, not from the text of the source: active = normalized growth mostly below about 0.91 (no sharp cut-off); inconclusive = no clear call, values can overlap the other calls; inactive = mostly above about 0.92. The list shows a part of the results.

Assay: chemical genetic growth profiling, strain panel (AID 1159580);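 note: tested at 20 µM; growth read once vehicle control cultures reached saturation at 30 °C; 1 = growth at the plate median or of vehicle wells; lower values mean less growth of the strain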
Settings: growth OD
[1] = S. cerevisiae deletion strains, locus YAL013W, strain DEP1, hits give low values
[2] = S. cerevisiae deletion strains, locus YBR229C, strain ROT2, hits give low values
[3] = S. cerevisiae deletion strains, locus YDL101C, strain DUN1, hits give low values
[4] = S. cerevisiae deletion strains, locus YDL134C, strain PPH21, hits give low values
[5] = S. cerevisiae deletion strains, locus YDR150W, strain NUM1, hits give low values
[6] = S. cerevisiae deletion strains, locus YEL061C, strain CIN8, hits give low values
[7] = S. cerevisiae deletion strains, locus YGR078C, strain PAC10, hits give low values
[8] = S. cerevisiae deletion strains, locus YHR030C, strain SLT2, hits give low values
[9] = S. cerevisiae deletion strains, locus YHR087W, strain rtc3, hits give low values
[10] = S. cerevisiae deletion strains, locus YJR043C, strain POL32, hits give low values
[11] = S. cerevisiae deletion strains, locus YJR075W, strain HOC1, hits give low values
[12] = S. cerevisiae deletion strains, locus YKL190W, strain CNB1, hits give low values
[13] = S. cerevisiae deletion strains, locus YLR039C, strain RIC1, hits give low values
[14] = S. cerevisiae deletion strains, locus YLR058C, strain SHM2 (second series), hits give low values
[15] = S. cerevisiae deletion strains, locus YLR085C, strain ARP6, hits give low values
[16] = S. cerevisiae deletion strains, locus YLR262C, strain YPT6, hits give low values
[17] = S. cerevisiae deletion strains, locus YML094W, strain GIM5, hits give low values
[18] = S. cerevisiae deletion strains, locus YMR219W, strain ESC1, hits give low values
[19] = S. cerevisiae deletion strains, locus YMR263W, strain SAP30, hits give low values
[20] = S. cerevisiae deletion strains, locus YNL153C, strain GIM3, hits give low values
[21] = S. cerevisiae deletion strains, locus YNL298W, strain CLA4 (second series), hits give low values
[22] = S. cerevisiae deletion strains, locus YNL322C, strain KRE1, hits give low values
[23] = S. cerevisiae deletion strains, locus YNR030W, strain Alg12, hits give low values
[24] = S. cerevisiae deletion strains, locus YPL055C, strain LGE1, hits give low values
[25] = S. cerevisiae deletion strains, locus YPL241C, strain CIN2, hits give low values
[26] = S. cerevisiae deletion strains, locus YPR135W, strain CTF4, hits give low values
[27] = S. cerevisiae deletion strains, locus YCL061C, strain MRC1, hits give low values
[28] = S. cerevisiae deletion strains, locus YGR229C, strain SMI1, hits give low values
[29] = S. cerevisiae deletion strains, locus YNL128W, strain TEP1, hits give low values

Measured: normalized growth

O=[N+]([O-])c1cc(C(F)(F)F)ccc1NCCCn1ccnc1
inactive: [1] 1.01 | [2] 1.01 | [3] 1.06 | [4] 0.976 | [5] 1.04 | [6] 0.988 | [7] 1.03 | [8] 1.1 | [9] 0.965 | [10] 1.04 | [11] 1.04 | [12] 0.994 | [13] 1.08 | [14] 1 | [15] 1.03 | [16] 1 | [17] 1.01 | [18] 0.991 | [19] 1.03 | [20] 1.04 | [21] 1.01 | [22] 0.98 | [23] 1.01 | [24] 0.991 | [25] 1.03 | [26] 1.07

Cc1cc(C)c(C(=O)NCCNc2ccc(C(F)(F)F)cc2[N+](=O)[O-])c(C)c1
active: [6] 0.862 | [8] 0.259 | [9] 0.89 | [12] 0.794 | [13] 0.473 | [15] 0.331 | [16] 0.58 | [17] 0.817 | [21] 0.785 | [23] 0.652 | [24] 0.687 | [25] 0.846 | [26] 0.55
inactive: [1] 0.97 | [2] 0.951 | [27] 0.966 | [3] 0.98 | [4] 0.971 | [5] 0.9 | [7] 0.953 | [28] 1 | S. cerevisiae deletion strains, locus YJL187C, strain SWE1, hits give low values 0.978 | [10] 0.968 | [11] 0.895 | [14] 0.996 | [18] 0.98 | [19] 0.96 | [29] 0.957 | [20] 0.964 | [22] 0.986 | S. cerevisiae strains, strain wild type, hits give low values 0.916

Cc1c(C(=O)NCCNc2ccc(C(F)(F)F)cc2[N+](=O)[O-])cnn1-c1ccc(F)cc1
inactive: S. cerevisiae deletion strains, locus YAR019C, strain CDC15, hits give low values 0.981 | S. cerevisiae deletion strains, locus YBL105C, strain PKC1, hits give low values 0.971 | S. cerevisiae deletion strains, locus YBR135W, strain CKS1, hits give low values 0.974 | S. cerevisiae deletion strains, locus YBR136W, strain MEC1, hits give low values 0.978 | S. cerevisiae deletion strains, locus YBR160W, strain CDC28, hits give low values 0.979 | S. cerevisiae deletion strains, locus YDL017W, strain CDC7, hits give low values 0.982 | S. cerevisiae deletion strains, locus YDL028C, strain MPS1, hits give low values 0.989 | [3] 0.988 | S. cerevisiae deletion strains, locus YDL108W, strain KIN28, hits give low values 0.982 | S. cerevisiae deletion strains, locus YDL132W, strain cdc53, hits give low values 0.978 | S. cerevisiae deletion strains, locus YDL214C, strain PRR2, hits give low values 0.958 | S. cerevisiae deletion strains, locus YDR052C, strain DBF4, hits give low values 0.985 | S. cerevisiae deletion strains, locus YDR054C, strain cdc34, hits give low values 0.956 | S. cerevisiae deletion strains, locus YDR226W, strain ADK1, hits give low values 0.982 | S. cerevisiae deletion strains, locus YDR477W, strain SNF1, hits give low values 0.968 | S. cerevisiae deletion strains, locus YER123W, strain YCK3, hits give low values 0.966 | S. cerevisiae deletion strains, locus YER133W, strain GLC7, hits give low values 0.982 | S. cerevisiae deletion strains, locus YFL009W, strain cdc4, hits give low values 0.98 | S. cerevisiae deletion strains, locus YFL029C, strain CAK1, hits give low values 0.977 | S. cerevisiae deletion strains, locus YFR003C, strain YPI1, hits give low values 0.984 | S. cerevisiae deletion strains, locus YFR019W, strain FAB1, hits give low values 0.973 | S. cerevisiae deletion strains, locus YFR028C, strain CDC14, hits give low values 0.978 | S. cerevisiae deletion strains, locus YGR040W, strain KSS1, hits give low values 0.958 | S. cerevisiae deletion strains, locus YGR052W, strain FMP48, hits give low values 1.06 | S. cerevisiae deletion strains, locus YGR092W, strain DBF2, hits give low values 0.935 | [8] 0.97 | S. cerevisiae deletion strains, locus YHR079C, strain IRE1, hits give low values 0.954 | S. cerevisiae deletion strains, locus YHR082C, strain KSP1, hits give low values 1.01 | S. cerevisiae deletion strains, locus YHR205W, strain SCH9, hits give low values 0.962 | S. cerevisiae deletion strains, locus YIL147C, strain SLN1, hits give low values 0.986 | S. cerevisiae deletion strains, locus YJL095W, strain BCK1, hits give low values 0.978 | S. cerevisiae deletion strains, locus YJL128C, strain PBS2, hits give low values 0.946 | S. cerevisiae deletion strains, locus YJL157C, strain FAR1, hits give low values 0.943 | S. cerevisiae deletion strains, locus YJR016C, strain ILV3, hits give low values 0.984 | S. cerevisiae deletion strains, locus YJR066W, strain TOR1 (second series), hits give low values 0.933 | S. cerevisiae deletion strains, locus YJR066W, strain TOR1, hits give low values 0.999 | S. cerevisiae deletion strains, locus YKL048C, strain ELM1, hits give low values 0.949 | S. cerevisiae deletion strains, locus YKL067W, strain YNK1, hits give low values 0.97 | S. cerevisiae deletion strains, locus YKL101W, strain HSL1, hits give low values 0.947 | S. cerevisiae deletion strains, locus YKL193C, strain SDS22, hits give low values 0.983 | S. cerevisiae deletion strains, locus YKL203C, strain TOR2, hits give low values 1.01 | S. cerevisiae deletion strains, locus YLR113W, strain HOG1, hits give low values 0.904 | S. cerevisiae deletion strains, locus YLR133W, strain CKI1, hits give low values 0.941 | S. cerevisiae deletion strains, locus YLR403W, strain SFP1, hits give low values 0.937 | S. cerevisiae deletion strains, locus YML070W, strain DAK1, hits give low values 0.94 | S. cerevisiae deletion strains, locus YMR001C, strain CDC5, hits give low values 0.985 | S. cerevisiae deletion strains, locus YMR205C, strain PFK2 (second series), hits give low values 0.978 | S. cerevisiae deletion strains, locus YMR277W, strain FCP1, hits give low values 0.991 | S. cerevisiae deletion strains, locus YNL006W, strain LST8, hits give low values 1 | S. cerevisiae deletion strains, locus YNL020C, strain ARK1, hits give low values 0.941 | S. cerevisiae deletion strains, locus YNL161W, strain CBK1, hits give low values 0.975 | S. cerevisiae deletion strains, locus YNL183C, strain NPR1, hits give low values 0.986 | S. cerevisiae deletion strains, locus YNL207W, strain RIO2, hits give low values 0.973 | S. cerevisiae deletion strains, locus YNL222W, strain SSU72, hits give low values 0.974 | S. cerevisiae deletion strains, locus YNL307C, strain MCK1 (second series), hits give low values 0.939 | S. cerevisiae deletion strains, locus YOL078W, strain AVO1, hits give low values 0.986 | S. cerevisiae deletion strains, locus YOL136C, strain PFK27, hits give low values 0.938 | S. cerevisiae deletion strains, locus YOR061W, strain CKA2, hits give low values 0.99 | S. cerevisiae deletion strains, locus YOR119C, strain RIO1, hits give low values 1.01 | S. cerevisiae deletion strains, locus YOR231W, strain MKK1, hits give low values 0.912 | S. cerevisiae deletion strains, locus YOR329C, strain SCD5, hits give low values 0.984 | S. cerevisiae deletion strains, locus YPL031C, strain PHO85, hits give low values 0.96 | S. cerevisiae deletion strains, locus YPL153C, strain RAD53, hits give low values 0.954 | S. cerevisiae deletion strains, locus YPL204W, strain HRR25, hits give low values 0.943 | S. cerevisiae deletion strains, locus YPL209C, strain IPL1, hits give low values 0.979 | S. cerevisiae deletion strains, locus YPL256C, strain CLN2, hits give low values 0.908 | S. cerevisiae deletion strains, locus YPR025C, strain CCL1, hits give low values 0.979 | S. cerevisiae deletion strains, locus YPR106W, strain ISR1, hits give low values 0.965 | S. cerevisiae deletion strains, locus YPR111W, strain DBF20, hits give low values 0.962 | S. cerevisiae deletion strains, strain NNK1, hits give low values 0.971 | S. cerevisiae deletion strains, strain TSCII, hits give low values 0.982

CC(O)CNc1ccc(C(F)(F)F)cc1[N+](=O)[O-] (centres undefined)
inactive: [1] 1.01 | [2] 1.01 | [27] 1.03 | [3] 1.03 | [5] 1.04 | [6] 0.997 | [7] 1.02 | [28] 0.993 | [8] 0.987 | [9] 1 | [10] 1.02 | [11] 1.04 | [12] 1.02 | [13] 1.08 | [14] 0.998 | [15] 0.989 | [16] 0.985 | [17] 0.947 | [18] 1 | [19] 1.02 | S. cerevisiae deletion strains, locus YMR307W, strain GAS1, hits give low values 1.03 | [29] 1.02 | [20] 0.998 | [21] 1.05 | [22] 1 | [23] 0.999 | [24] 0.966 | [25] 1.01 | [26] 1.01

O=C(NCCNc1ccc(C(F)(F)F)cc1[N+](=O)[O-])c1cccs1
inactive: [1] 0.974 | [2] 0.972 | [27] 0.983 | [3] 0.93 | [5] 0.931 | [6] 0.948 | [7] 0.967 | [28] 0.974 | [9] 0.973 | [10] 0.978 | [11] 0.998 | [13] 0.838 | [14] 0.967 | [16] 0.915 | [18] 0.982 | [19] 1.02 | [20] 0.976 | [21] 0.863 | [22] 0.988 | [23] 0.911 | S. cerevisiae deletion strains, locus YOL006C, strain TOP1, hits give low values 0.778 | [25] 1.13 | [26] 0.743
active: [8] 0.673 | [15] 0.775 | [17] 0.841 | [24] 0.771
